Results reported in PubChem BioAssay AID1159580 (chemical genetic matrix, 2015).
The campaign covered roughly 5,500 compounds. About 2,000 (36%) were called active. Roughly 18% stayed inconclusive and do not appear here. The list shows a part of the results. Values without a mark were called inactive. No stated cut-off is given here; in the data, active means normalized growth mostly below about 0.91 (no sharp cut-off); inconclusive means no clear call, values can overlap the other calls; inactive means mostly above about 0.92.

Assay: chemical genetic growth profiling, strain panel (AID 1159580);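 further: tested at 20 µM; growth read once vehicle control cultures reached saturation at 30 °C; 1 = growth at the plate median or of vehicle wells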
Conditions: S. cerevisiae deletion strains, growth OD

For `N#Cc1c2ccccc2nc2ccccc12`, the normalized growth (locus YAR019C, strain CDC15, stronger effect = lower value) was 0.818 (active), the normalized growth (locus YBL105C, strain PKC1, stronger effect = lower value) was 0.834 (active) and the normalized growth (locus YBR135W, strain CKS1, stronger effect = lower value) was 0.808 (active). For the same molecule, the normalized growth (locus YBR136W, strain MEC1, stronger effect = lower value) was 0.827 (active), the normalized growth (locus YBR160W, strain CDC28, stronger effect = lower value) was 0.823 (active) and the normalized growth (locus YDL017W, strain CDC7, stronger effect = lower value) was 0.834 (active). For the same molecule, the normalized growth (locus YDL028C, strain MPS1, stronger effect = lower value) was 0.825 (active), the normalized growth (locus YDL101C, strain DUN1, stronger effect = lower value) was 0.832 (active) and the normalized growth (locus YDL108W, strain KIN28, stronger effect = lower value) was 0.826 (active). For the same molecule, the normalized growth (locus YDL132W, strain cdc53, stronger effect = lower value) was 0.885, the normalized growth (locus YDL214C, strain PRR2, stronger effect = lower value) was 0.743 and the normalized growth (locus YDR052C, strain DBF4, stronger effect = lower value) was 0.829 (active). For the same molecule, the normalized growth (locus YDR054C, strain cdc34, stronger effect = lower value) was 0.781 (active), the normalized growth (locus YDR226W, strain ADK1, stronger effect = lower value) was 0.825 (active) and the normalized growth (locus YDR477W, strain SNF1, stronger effect = lower value) was 0.678 (active). For the same molecule, the normalized growth (locus YER123W, strain YCK3, stronger effect = lower value) was 0.678, the normalized growth (locus YER133W, strain GLC7, stronger effect = lower value) was 0.717 (active) and the normalized growth (locus YFL009W, strain cdc4, stronger effect = lower value) was 0.813 (active). The normalized growth (locus YFL029C, strain CAK1, stronger effect = lower value) was 0.813 (active), the normalized growth (locus YFR003C, strain YPI1, stronger effect = lower value) was 0.831 (active) and the normalized growth (locus YFR019W, strain FAB1, stronger effect = lower value) was 0.844. The normalized growth (locus YFR028C, strain CDC14, stronger effect = lower value) was 0.832 (active), the normalized growth (locus YGR040W, strain KSS1, stronger effect = lower value) was 0.716 and the normalized growth (locus YGR052W, strain FMP48, stronger effect = lower value) was 0.736. The normalized growth (locus YGR092W, strain DBF2, stronger effect = lower value) was 0.196 (active), the normalized growth (locus YHR030C, strain SLT2, stronger effect = lower value) was 0.693 (active) and the normalized growth (locus YHR079C, strain IRE1, stronger effect = lower value) was 0.599. The normalized growth (locus YHR082C, strain KSP1, stronger effect = lower value) was 0.72, the normalized growth (locus YHR205W, strain SCH9, stronger effect = lower value) was 0.807 and the normalized growth (locus YIL147C, strain SLN1, stronger effect = lower value) was 0.822 (active). For the same molecule, the normalized growth (locus YJL095W, strain BCK1, stronger effect = lower value) was 0.561, the normalized growth (locus YJL128C, strain PBS2, stronger effect = lower value) was 0.87 and the normalized growth (locus YJL157C, strain FAR1, stronger effect = lower value) was 0.675 (active). The normalized growth (locus YJR016C, strain ILV3, stronger effect = lower value) was 0.816 (active), the normalized growth (locus YJR066W, strain TOR1 (second series), stronger effect = lower value) was 0.728 and the normalized growth (locus YJR066W, strain TOR1, stronger effect = lower value) was 0.615. The normalized growth (locus YKL048C, strain ELM1, stronger effect = lower value) was 0.746 (active), the normalized growth (locus YKL067W, strain YNK1, stronger effect = lower value) was 0.744 and the normalized growth (locus YKL101W, strain HSL1, stronger effect = lower value) was 0.761. The normalized growth (locus YKL193C, strain SDS22, stronger effect = lower value) was 0.803 (active), the normalized growth (locus YKL203C, strain TOR2, stronger effect = lower value) was 0.693 (active) and the normalized growth (locus YLR113W, strain HOG1, stronger effect = lower value) was 0.638 (active). For the same molecule, the normalized growth (locus YLR133W, strain CKI1, stronger effect = lower value) was 0.737, the normalized growth (locus YLR403W, strain SFP1, stronger effect = lower value) was 0.605 (active) and the normalized growth (locus YML070W, strain DAK1, stronger effect = lower value) was 0.726. The normalized growth (locus YMR001C, strain CDC5, stronger effect = lower value) was 0.818 (active), the normalized growth (locus YMR205C, strain PFK2 (second series), stronger effect = lower value) was 0.761 and the normalized growth (locus YMR277W, strain FCP1, stronger effect = lower value) was 0.817 (active). The normalized growth (locus YNL006W, strain LST8, stronger effect = lower value) was 0.829 (active), the normalized growth (locus YNL020C, strain ARK1, stronger effect = lower value) was 0.717 and the normalized growth (locus YNL161W, strain CBK1, stronger effect = lower value) was 0.823 (active). For the same molecule, the normalized growth (locus YNL183C, strain NPR1, stronger effect = lower value) was 0.584, the normalized growth (locus YNL207W, strain RIO2, stronger effect = lower value) was 0.822 (active) and the normalized growth (locus YNL222W, strain SSU72, stronger effect = lower value) was 0.825 (active). The normalized growth (locus YNL307C, strain MCK1 (second series), stronger effect = lower value) was 0.649, the normalized growth (locus YOL078W, strain AVO1, stronger effect = lower value) was 0.803 (active) and the normalized growth (locus YOL136C, strain PFK27, stronger effect = lower value) was 0.742. The normalized growth (locus YOR061W, strain CKA2, stronger effect = lower value) was 0.677 (active), the normalized growth (locus YOR119C, strain RIO1, stronger effect = lower value) was 0.749 and the normalized growth (locus YOR231W, strain MKK1, stronger effect = lower value) was 0.587. The normalized growth (locus YOR329C, strain SCD5, stronger effect = lower value) was 0.829 (active), the normalized growth (locus YPL031C, strain PHO85, stronger effect = lower value) was 0.616 (active) and the normalized growth (locus YPL153C, strain RAD53, stronger effect = lower value) was 0.659 (active). The normalized growth (locus YPL204W, strain HRR25, stronger effect = lower value) was 0.693, the normalized growth (locus YPL209C, strain IPL1, stronger effect = lower value) was 0.833 (active) and the normalized growth (locus YPL256C, strain CLN2, stronger effect = lower value) was 0.708 (active). The normalized growth (locus YPR025C, strain CCL1, stronger effect = lower value) was 0.82 (active), the normalized growth (locus YPR106W, strain ISR1, stronger effect = lower value) was 0.862 (active) and the normalized growth (locus YPR111W, strain DBF20, stronger effect = lower value) was 0.843 (active). The normalized growth (strain NNK1, stronger effect = lower value) was 0.846 (active) and the normalized growth (strain TSCII, stronger effect = lower value) was 0.811 (active).
